GalR3 antag – blocks the human galanin receptor 3 | O60755 | HEK293 GalR3-CNG cAMP membrane potential fluorescence; galR3 body fused to GalR1 C-terminus | inhibition, % at 3 µM | 0.44% of 360,000 active | AID 651719;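 active = inhibition above the screen-wide average plus 3 SD, cut at about 13% in these data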;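 note: forskolin and galanin both at EC90 stimulate the cells; cAMP rise reported by CNG channel membrane potential dye signal; 0% = forskolin plus galanin with DMSO and 100% = forskolin alone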
Target sequence (O60755 1-299 limits assumed): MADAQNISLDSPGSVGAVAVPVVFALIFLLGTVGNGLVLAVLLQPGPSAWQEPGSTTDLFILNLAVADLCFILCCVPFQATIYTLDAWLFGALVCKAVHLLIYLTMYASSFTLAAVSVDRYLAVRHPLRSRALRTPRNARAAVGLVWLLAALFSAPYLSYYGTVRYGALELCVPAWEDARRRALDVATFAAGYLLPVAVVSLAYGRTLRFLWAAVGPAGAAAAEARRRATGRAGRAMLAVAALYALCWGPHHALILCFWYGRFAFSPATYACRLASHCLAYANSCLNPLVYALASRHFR
SRC2 inh – inhibits human steroid receptor coactivator 2 | 0.17% of 370,000 active | inhibition, % at 9 µM | HEK293 GAL4-SRC2 luciferase reporter, luminescence;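 active = inhibition above the mean inhibition of all tested compounds plus 3 SD, set per campaign, cut at about 52% in these data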;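 note: 0% = DMSO treated cells and 100% = cells given Gossypol at 36 µM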
NR5A2 inv ag – NR5A2 inverse agonism in reporter assay | O00482 | HEK293T StAR-luciferase reporter, LRH-1 transfected, 24 h | inhibition, % at 3.6 µM | 0.13% of 360,000 active;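 active = inhibition above the mean inhibition of all tested compounds plus 3 SD, cut at about 73% in these data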;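 note: 0% = DMSO wells and 100% = reporter-only cells lacking LRH-1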
SRC3 inh – inhibits human SRC3 coactivator | Q9Y6Q9 | inhibition, % at 3.6 µM | AID 588352 | HEK293 GAL4-SRC3 luciferase reporter, luminescence | 0.17% of 360,000 active;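 active = inhibition above a per-campaign cutoff, the mean of all compounds plus 3 SD, cut at about 60% in these data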;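 note: 0% = DMSO-treated cells and 100% = gossypol-treated cells at 36 µM; higher means less SRC3-driven luciferase light from the GAL4 reporter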
NCOA1 inh – inhibits human SRC1 coactivator | Q15788 | HEK293 GAL4-SRC1 luciferase reporter, luminescence | inhibition, % at 3.6 µM | 0.12% of 360,000 active | AID 588354;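 active = inhibition above the campaign mean plus 3 SD, with each screening campaign given its own cutoff, cut at about 60% in these data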;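 note: 0% = DMSO treated cells and 100% = gossypol at 36 µM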
COUP-TFII inh – blocks human COUP-TFII nuclear receptor; P24468; HEK293T NGFI-A luciferase reporter, luminescence; inhibition, % at 8.6 µM; 0.7% of 370,000 active;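 active = inhibition above a per-plate cutoff, mean inhibition of test wells between control levels plus 3 SD, cut at about 38% in these data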;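 note: cells cotransfected with COUP-TFII expression vector driving the NGFI-A reporter; 0% = median of COUP-TF2 test wells and 100% = reporter-only cells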
Target sequence (P24468 whole entry, looked up): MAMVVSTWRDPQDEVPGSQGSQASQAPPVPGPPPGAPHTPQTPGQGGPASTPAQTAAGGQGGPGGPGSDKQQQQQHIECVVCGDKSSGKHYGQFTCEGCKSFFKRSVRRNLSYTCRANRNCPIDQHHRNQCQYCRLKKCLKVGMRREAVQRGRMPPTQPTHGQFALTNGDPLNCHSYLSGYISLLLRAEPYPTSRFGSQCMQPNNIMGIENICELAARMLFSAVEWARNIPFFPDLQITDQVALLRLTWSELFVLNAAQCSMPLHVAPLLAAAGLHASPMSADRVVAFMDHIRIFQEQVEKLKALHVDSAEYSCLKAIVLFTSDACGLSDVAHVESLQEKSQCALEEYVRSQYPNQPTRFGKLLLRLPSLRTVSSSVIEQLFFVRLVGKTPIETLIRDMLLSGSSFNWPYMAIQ
GalR3 antag conf – GalR3 (human) antagonism, confirmation; shares compounds with GalR3 antag; HEK293 GalR3 CNG cAMP biosensor, membrane potential fluorescence; galR3 fused to GalR1 carboxy tail; challenged with forskolin and galanin at EC90; inhibition, % at 3 µM; 59% of 1,600 active; AID 652245;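 active = inhibition above the primary screen's cutoff, the mean inhibition of all screened compounds plus 3 SD, cut at about 13% in these data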;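 note: 0% = forskolin plus galanin and 100% = forskolin alone with DMSO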
HEK-CNG parental – parental cell agonism counter-screen for GalR3 antagonists. shares compounds with GalR3 antag. HEK293-CNG parental cells, cAMP membrane potential fluorescence; normalised: DMSO wells 0%, forskolin wells 100%. activation, % at 3 µM. 10% of 1,600 active. AID 652268; in the data active = activation above about 1.3%
An asterisk follows results filed as active; · = no result shown. Compounds with a hit are over-represented: about 1.1% of the library has one in this group of screens.

SMILES | GalR3 antag | SRC2 inh | NR5A2 inv ag | SRC3 inh | NCOA1 inh | COUP-TFII inh | GalR3 antag conf | HEK-CNG parental
Clc1cccc(CNCCNCc2cccc(Cl)c2)c1 | 22.1* | -1.4 | 0.0 | 9.5 | 13.2 | -11.5 | 12.0 | 2.5*
NS(=O)(=O)c1ccc(O)c(NC(=O)c2ccc([N+](=O)[O-])cc2)c1 | 19.9* | -34.4 | -9.6 | 0.0 | -20.9 | -6.3 | 3.8 | 0.2
CC(C)Nc1nc(Cl)nc(N(C#N)CN2C(=O)c3ccccc3C2=O)n1 | 15.7* | -24.1 | 0.2 | -2.2 | -19.5 | -3.7 | 1.2 | 0.6
CCC[C@H]1[C@@H](NS(=O)(=O)c2ccccc2[N+](=O)[O-])CC[C@@]23CCCN2C(=O)CCC[C@@H]13 | · | · | · | · | · | -19.0 | · | ·
Cc1cc(Nc2ccc(Cl)cc2)nc(NCc2ccccc2)n1 | -5.9 | -5.6 | 19.6 | 22.8 | 3.2 | 20.5 | · | ·
CNc1nc(-c2ccccn2)nnc1-c1ccccc1 | -0.2 | -22.3 | -10.1 | 4.5 | -12.5 | 4.3 | · | ·
O=C(NCc1ccc(F)c(F)c1)C1C2C=CC3(CN(Cc4ccccc4)C(=O)C13)O2 (stereo not drawn) | · | 5.5 | · | · | · | -10.2 | · | ·
Cc1cccc(NS(=O)(=O)c2cccc3nsnc23)c1 | -1.4 | 0.9 | 3.8 | 2.5 | 9.9 | -2.0 | · | ·
O=C(NCc1ccc(Cl)cc1)C(=O)c1cn(CC(=O)N2CCOCC2)c2ccccc12 | 19.3* | 1.2 | 1.3 | -2.3 | 8.8 | -9.7 | 4.0 | 0.1
Cc1oc(-c2ccc(Cl)cc2)nc1CS(=O)CC(=O)NCCCN1CCCC(C)C1 (stereo not drawn) | -6.5 | -8.7 | 2.4 | 5.5 | 1.9 | 1.2 | · | ·
CC1=NNC(=O)/C1=C\c1cn(-c2ccccc2)nc1-c1ccccc1 | 48.2* | -12.6 | 8.1 | 2.9 | -23.0 | 13.6 | 55.0* | 0.0
COc1ccc(N2CCN(C(=S)Nc3ccccc3)CC2)cc1 | -9.7 | 6.5 | -8.3 | 0.1 | -18.8 | 10.6 | · | ·
O=C(c1ccc(O)c(Br)c1)c1cc(Br)ccc1O | 3.8 | -1.4 | -20.9 | 11.9 | -8.7 | 3.1 | · | ·
Cc1cc(C(=O)NC2CCCc3c2cnn3-c2cccc(C)c2C)no1 (stereo not drawn) | -4.2 | 4.3 | -6.9 | -23.0 | 15.7 | -15.8 | · | ·
COc1cc2c(cc1OC)-c1cc(NC3CCCCCC3)nc(=O)n1CC2 | 52.1* | -47.9 | 4.9 | -38.2 | -25.5 | -27.3 | 58.1* | 1.1
COc1cccc(/C=C2\SC(=S)N(NC(=O)c3ccncc3)C2=O)c1 | 14.1* | 2.2 | 10.4 | -6.3 | -2.6 | -1.5 | -0.3 | -0.1
COC(=O)C1CCN(C(=O)CCn2nnc(-c3cccs3)n2)CC1 | · | 7.6 | · | · | · | 13.8 | · | ·
COc1ccc(C)c2sc(N3CCCC3)nc12 | -2.3 | 3.5 | 6.7 | -11.3 | 8.8 | 7.8 | · | ·
COc1ccc(NC(=O)C2CCN(S(=O)(=O)c3ccc(N4CCCC4=O)cc3)CC2)c(OC)c1 | -7.2 | 14.8 | 8.9 | 7.1 | 15.3 | 3.2 | · | ·
CCn1c(COc2ccccc2)nnc1SCC(=O)Nc1ccc(Oc2ccccc2)cc1 | · | 8.6 | · | · | · | 15.3 | · | ·
COc1cc2c(cc1OC)-c1cc(Nc3ccc(C)cc3)nc(=O)n1CC2 | 45.0* | -14.1 | -6.1 | 0.7 | -19.9 | -6.1 | 58.8* | 0.3
COC(=O)[C@H]1C[C@@]2(n3ccc4ccccc43)c3ccccc3N[C@H]2N1 | · | 21.4 | · | · | · | -6.9 | · | ·
O=C(NCCCN1CCOCC1)c1cc(-c2ccc(Cl)c(Cl)c2)on1 | -7.5 | -6.7 | -10.7 | 3.1 | -10.3 | 1.9 | · | ·
CC(C)(CNC(=O)/C=C/c1ccc(F)cc1)CNC(=O)/C=C/c1ccc(F)cc1 | 31.1* | -16.9 | -70.2 | -27.6 | -50.8 | -47.0 | 15.1* | -0.5
Fc1cccc(CNC2CCC23CCC(c2ccccc2)CC3)c1 (stereo not drawn) | · | · | · | · | · | -6.5 | · | ·
SMILES | GalR3 antag | SRC2 inh | NR5A2 inv ag | SRC3 inh | NCOA1 inh | COUP-TFII inh | GalR3 antag conf | HEK-CNG parental
CCCCCC(O)C=CC1C(O)CC(O)C1CC=CCCCC(=O)O (stereo not drawn) | 95.9* | -11.4 | 15.9 | -5.9 | -24.3 | -6.8 | 95.3* | 0.4
COc1cccc(-c2cc(NC=O)c3ncc(-c4ccc(OC)c(OC)c4)n3c2)c1 | 37.7* | -7.4 | 21.7 | -22.9 | -14.5 | -30.5 | 39.3* | 0.8
COc1ccccc1NC(=S)NC(=O)c1c(-c2ccccc2Cl)noc1C | 15.5* | -2.0 | 12.9 | 13.3 | 10.3 | 12.4 | 6.2 | -0.3
O=C(Nc1ccccc1NS(=O)(=O)c1ccc(F)cc1)C1CCC1 | · | 1.4 | -19.0 | 10.1 | 3.9 | 8.3 | -3.1 | 0.3
Cc1sc2ncnc(NCC3CCCO3)c2c1C (stereo not drawn) | -4.4 | 16.5 | 23.2 | 10.9 | -6.9 | 10.6 | · | ·
CC1CCN(CCCNC(=O)c2cn(C)c3ccc(S(=O)(=O)N4CCCC4)cc3c2=O)CC1 | 14.7* | -19.4 | 7.6 | 3.0 | -170.3 | -18.6 | 8.0 | 0.2
Cc1cc(C)n(C(=O)COc2ccc(Cl)cc2Cl)n1 | 14.2* | 9.1 | 0.1 | 10.5 | 0.9 | -1.6 | 15.7* | 0.5
COc1ccc(CNC(=O)C2=CC(c3ccc(OC)c(OC)c3)=NS(=O)(=O)N2C)cc1 | · | -2.6 | -5.8 | -4.2 | -5.0 | -1.5 | · | ·
O=C(O)c1nn(CCSc2ccccc2F)c(=O)c2ccccc12 | 26.6* | -8.8 | 0.8 | -13.3 | -26.7 | -14.6 | 9.2 | 0.2
CSc1ccc(C#N)cc1NC(=O)c1ccccc1C | 15.3* | -34.8 | 14.9 | -10.9 | -8.0 | -21.7 | 13.0* | 0.2
CCc1ccc(NC(=O)C2CCN(S(=O)(=O)c3ccc4c(c3)CC(C)N4C(C)=O)CC2)cc1 (stereo not drawn) | 38.5* | 10.6 | 28.4 | 20.7 | 24.7 | 17.5 | 7.2 | -0.5
O=C(N/N=C/c1ccc(O)c(O)c1)N/N=C/c1ccc(O)c(O)c1 | 13.4* | -19.9 | -13.3 | -30.0 | -38.5 | -23.4 | -0.6 | 0.1
CC(C)CCn1c(N2CCc3ccccc3C2)nc2c1c(=O)[nH]c(=O)n2C | 14.9* | -20.6 | -0.4 | -14.7 | 0.1 | 0.0 | -1.3 | 0.4
O=C(Nc1ccc2c(c1)OCCO2)c1ccc(Br)c(S(=O)(=O)N2CCOCC2)c1 | -5.9 | 37.5 | 0.8 | 12.2 | 0.0 | 5.2 | · | ·

Source: PubChem
